The source of these data is PubChem BioAssay (NCATS).

The target in assay [1] is Rap guanine nucleotide exchange factor 3 (Homo sapiens) (UniProt O95398). Briefly: Confirmatory qHTS for antagonist of cAMP-regulated guanine nucleotide exchange factor 3 (EPAC1) (AID 1645880). Further: nearly all actives have a fitted effect of over 55% in size. Further: potency means the concentration at half of the fitted maximal effect.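 On activity, negative = inhibition: plate controls were DMSO only for no effect and full effect of the ATA control for full effect.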 The note with it: EPAC1 Rap1B-BODIPY-GDP exchange, fluorescence; activity, negative = inhibition: at 115 µM (top of the series). The gist of the method:
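Nucleotide exchange uses 100 nM EPAC1, 250 nM RAP1B-BODIPY-GDP and 50 uM GDP, with compounds in a concentration-titration series. After 5 min at room temperature, fluorescence (480 nm ex/540 nm em) is read every 5 min for 30 min. Data are normalized to control ATA and DMSO.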

For assay [2], the target named is Rap guanine nucleotide exchange factor 4 (Homo sapiens) (UniProt Q8WZA2). Briefly: Confirmatory qHTS for agonist of cAMP-regulated guanine nucleotide exchange factor 4 (EPAC2) (AID 1645884).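 Further: nucleotide exchange releases bodipy-GDP from Rap1 and this lowers its fluorescence; nearly all actives have a fitted effect of over 65% in size.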 Further: potency means the concentration at half of the fitted maximal effect. On activation: on the % scale 0 is the no-effect control and ±100 the full control effect.
For assay [3] the target is unchanged. Nature of the assay: Confirmatory qHTS for antagonist of cAMP-regulated guanine nucleotide exchange factor 4 (EPAC2) (AID 1645885). Further: nearly all actives have a fitted effect of over 25% in size. Further: potency means the concentration at half of the fitted maximal effect. On activity change, negative = inhibition: on the % scale 0 is the no-effect control and ±100 the full control effect.
The target of assay [4] is Rap guanine nucleotide exchange factor 3 (Homo sapiens) (UniProt O95398). Nature of the assay: Counterscreen qHTS for antagonist of cAMP-regulated guanine nucleotide exchange factor 3 (EPAC1) (AID 1645888).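 Further: fluorescence loss as bound BODIPY-GDP is released from Rap1B; % of control where 0% means no effect.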 An outline of the steps: (§1)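 Rap1B–BODIPY-GDP (250 nM) with 50 uM GDP; compounds pin-transferred to 9.74 nM–152 uM final (activator) or from 7.32 nM upwards (inhibitor). Fluorescence Ex/Em 480/540 nm read at 5 and 30 min, then after adding cAMP or buffer, at room temperature.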

The target is the same in assay [5]. Briefly: Counterscreen qHTS for agonist of cAMP-regulated guanine nucleotide exchange factor 3 (EPAC1) (AID 1645889). Further: nearly all actives have a fitted effect of over 40% in size. Further: potency means the concentration at half of the fitted maximal effect. On activation: % of control where 0% means no effect. The gist of the method: as §1
For assay [6], the target named is Tumor susceptibility gene 101 protein (Homo sapiens) (UniProt Q99816). Nature of the assay: qHTS Assay for Iinhibitors of HIV-1 Budding by Blocking the Interaction of PTAP/TSG101: Hit Validation (AID 651600). Further: nearly all actives have a fitted effect of over 70% in size. Further: potency means the concentration at half of the fitted maximal effect. On activity change, negative = inhibition: on the % scale 0 is the no-effect control and ±100 the full control effect. An outline of the steps: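 Fluorescence polarization binding assay: Tsg101 binding domain (10 uM) mixed with compounds and FITC-labeled PTAP peptide (50 nM) in HEPES pH 7.5, 0.15 M NaCl, 0.01% Tween 20, EDTA, TCEP; 20 min at r.t.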

Assay [7] is described as follows: Counterscreen for APE1 Inhibitors: Fluorescent Dye Displacement Assay (AID 2564).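 Further: loss of thiazole orange fluorescence as the dye is displaced from duplex DNA; 0% = ThO with dsDNA and no compound and -100% = ThO without dsDNA.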 The gist of the method:
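Compounds are scored by their ability to displace Thiazole Orange (250 nM) from a 50 nM TAMRA-tagged duplex bearing a tetrahydrofuran abasic site. Buffer is 50 mM Tris-HCl pH7.5, 50mM NaCl, 2 mM MgCl2, 0.01% Tween-20.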

Assay [8] concerns the target Endonuclease 4 (Escherichia coli (strain K12)) (UniProt P0A6C1). Nature of the assay: Counterscreen for APE1 Inhibitors: qHTS Assay for Inhibitors of Endonuclease IV (AID 2565).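 Further: plate controls were uninhibited enzyme wells for no effect and no enzyme buffer wells for full effect.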 The gist of the method:
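Cleavage of a quenched abasic-site DNA duplex (50 nM, 5'-TAMRA, 3'-BHQ-2) by 2 nM enzyme is followed as fluorescence increase. Compounds are preincubated with enzyme 15 min at room temperature before substrate addition.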

The target of assay [9] is DNA repair nuclease/redox regulator APEX1 (Homo sapiens) (UniProt P27695). Nature of the assay: Confirmation qHTS Assay for Inhibitors of the Human Apurinic/apyrimidinic Endonuclease 1 (APE1) (AID 2572). Further: potency means the concentration at half of the fitted maximal effect; nearly all actives have a fitted effect of over 30% in size. As to conditions: purified APE1, fluorogenic abasic-site DNA cleavage. An outline of the steps: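 Readout: kinetic fluorescence (Ex 525, Em 598 nm) from APE1 incision of a 5'-TAMRA, 3'-BHQ-2 duplex containing a THF abasic site at 50 nM final. Compound preincubation 15 min, room temperature.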

The target is the same in assay [10]. Briefly: qHTS FP-Based Assay for Inhibitors of the Human Apurinic/apyrimidinic Endonuclease 1 (APE1) (AID 2573). Further: on the % scale 0 is the no-effect control and ±100 the full control effect.

Results filed as inconclusive are left out. Unmarked numbers belong to inactive results. The list shows a part of the results. The source made the active and inactive calls. The call rests on the fitted dose curve; in most records, active means well fitted curve in the direction sought with a large enough effect; inconclusive means small, poorly fitted or top-dose-only effect, or another doubt; inactive means no such curve, though single readings can be large; an effect the other way counts as inactive or inconclusive.

Tumor susceptibility gene 101 protein (Homo sapiens), sequence (Q99816 whole entry, looked up, the tested form may be a part): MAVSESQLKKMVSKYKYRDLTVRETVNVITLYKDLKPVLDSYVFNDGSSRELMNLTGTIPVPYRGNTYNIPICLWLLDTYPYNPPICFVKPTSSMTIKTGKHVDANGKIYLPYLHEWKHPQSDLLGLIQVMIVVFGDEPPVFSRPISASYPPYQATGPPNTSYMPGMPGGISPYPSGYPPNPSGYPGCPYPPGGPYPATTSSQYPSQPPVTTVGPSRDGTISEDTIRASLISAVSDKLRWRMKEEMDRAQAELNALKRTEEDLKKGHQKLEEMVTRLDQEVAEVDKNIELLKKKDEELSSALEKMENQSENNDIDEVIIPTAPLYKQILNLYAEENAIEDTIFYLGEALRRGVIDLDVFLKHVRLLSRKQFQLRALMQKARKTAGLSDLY
Rap guanine nucleotide exchange factor 4 (Homo sapiens), sequence (Q8WZA2 whole entry, looked up): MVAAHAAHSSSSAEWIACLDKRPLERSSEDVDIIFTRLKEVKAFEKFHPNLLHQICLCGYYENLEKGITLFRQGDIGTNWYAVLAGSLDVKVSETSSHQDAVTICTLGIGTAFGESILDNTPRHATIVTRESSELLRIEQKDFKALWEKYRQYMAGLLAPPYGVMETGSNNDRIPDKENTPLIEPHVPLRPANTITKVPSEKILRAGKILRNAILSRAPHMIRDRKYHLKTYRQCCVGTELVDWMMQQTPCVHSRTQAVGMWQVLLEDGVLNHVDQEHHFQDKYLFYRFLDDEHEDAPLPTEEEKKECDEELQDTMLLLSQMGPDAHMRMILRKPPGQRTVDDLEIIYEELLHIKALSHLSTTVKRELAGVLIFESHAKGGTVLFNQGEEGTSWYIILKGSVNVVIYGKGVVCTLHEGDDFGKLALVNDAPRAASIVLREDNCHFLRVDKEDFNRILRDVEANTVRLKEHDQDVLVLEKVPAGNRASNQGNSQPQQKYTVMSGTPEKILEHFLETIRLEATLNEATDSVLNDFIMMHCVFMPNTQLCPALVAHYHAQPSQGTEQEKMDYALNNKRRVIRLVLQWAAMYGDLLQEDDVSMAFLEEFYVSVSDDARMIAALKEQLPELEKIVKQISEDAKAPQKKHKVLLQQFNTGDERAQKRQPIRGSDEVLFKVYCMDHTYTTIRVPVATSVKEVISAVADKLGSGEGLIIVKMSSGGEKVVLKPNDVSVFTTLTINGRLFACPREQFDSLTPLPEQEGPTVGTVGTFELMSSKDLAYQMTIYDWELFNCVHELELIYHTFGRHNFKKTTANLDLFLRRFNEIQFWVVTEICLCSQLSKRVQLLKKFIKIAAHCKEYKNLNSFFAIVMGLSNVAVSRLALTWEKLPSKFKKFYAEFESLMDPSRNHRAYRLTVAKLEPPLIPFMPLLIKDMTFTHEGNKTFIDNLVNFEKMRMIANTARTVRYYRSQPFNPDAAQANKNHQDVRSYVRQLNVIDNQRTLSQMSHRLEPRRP
Rap guanine nucleotide exchange factor 3 (Homo sapiens), sequence (O95398 whole entry, looked up): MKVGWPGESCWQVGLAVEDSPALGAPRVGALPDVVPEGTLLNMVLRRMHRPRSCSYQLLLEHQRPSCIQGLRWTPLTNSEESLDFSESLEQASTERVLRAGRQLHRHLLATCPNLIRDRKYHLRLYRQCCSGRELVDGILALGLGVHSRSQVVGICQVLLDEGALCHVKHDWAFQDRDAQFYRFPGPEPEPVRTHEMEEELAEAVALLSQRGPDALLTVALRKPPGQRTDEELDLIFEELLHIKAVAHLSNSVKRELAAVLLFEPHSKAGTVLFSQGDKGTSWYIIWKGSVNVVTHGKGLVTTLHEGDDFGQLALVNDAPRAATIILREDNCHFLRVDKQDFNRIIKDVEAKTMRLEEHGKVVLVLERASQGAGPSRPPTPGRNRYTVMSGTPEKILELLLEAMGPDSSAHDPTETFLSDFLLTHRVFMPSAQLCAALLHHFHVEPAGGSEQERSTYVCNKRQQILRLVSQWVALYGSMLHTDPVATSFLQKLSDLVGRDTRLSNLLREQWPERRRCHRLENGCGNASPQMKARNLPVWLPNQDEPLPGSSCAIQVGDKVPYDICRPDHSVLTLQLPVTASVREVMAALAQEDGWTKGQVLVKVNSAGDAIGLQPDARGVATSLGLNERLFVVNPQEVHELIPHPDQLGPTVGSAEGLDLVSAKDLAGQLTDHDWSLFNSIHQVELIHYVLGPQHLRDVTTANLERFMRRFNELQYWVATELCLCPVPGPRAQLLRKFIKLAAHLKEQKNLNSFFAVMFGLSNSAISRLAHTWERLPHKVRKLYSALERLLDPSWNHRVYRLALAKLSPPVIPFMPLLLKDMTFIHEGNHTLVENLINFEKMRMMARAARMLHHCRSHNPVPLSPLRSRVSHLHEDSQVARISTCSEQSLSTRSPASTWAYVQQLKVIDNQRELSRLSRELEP
DNA repair nuclease/redox regulator APEX1 (Homo sapiens), sequence (P27695 whole entry, looked up): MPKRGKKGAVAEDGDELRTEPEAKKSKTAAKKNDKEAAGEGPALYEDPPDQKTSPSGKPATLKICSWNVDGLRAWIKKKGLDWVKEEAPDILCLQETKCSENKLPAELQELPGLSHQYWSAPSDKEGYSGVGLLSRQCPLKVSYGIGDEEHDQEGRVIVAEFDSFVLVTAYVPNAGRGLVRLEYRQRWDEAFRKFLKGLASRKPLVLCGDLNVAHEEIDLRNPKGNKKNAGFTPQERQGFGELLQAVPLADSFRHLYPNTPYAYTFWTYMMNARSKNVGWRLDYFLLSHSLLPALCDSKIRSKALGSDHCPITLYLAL

Consider `Cc1ccc(-c2csc3ncnc(Nc4ccc(C(=O)O)cc4)c23)cc1`, for which the Potency entry in [1], in assay [2], in [3], in [4] and in assay [5] was “inactive” each time.
In the case of `O=C(N/N=C/c1cccnc1)c1cc(-c2ccccc2OCc2ccccc2)n[nH]1`, the Potency result in assay [1], in assay [3] and in assay [4] was “inactive” in each case. Moreover, the Potency in [2] is 89.1 µM (active); in assay [5] it was 25.1 µM (active).
For the compound `Cc1nc2ccccc2n2c(O)c(CC(=O)O)cc12`, the Potency is 14.6 µM (active) in [6], 112 µM (active) in assay [2] and 44.7 µM (active) in assay [5]. Besides, the Potency result in assay [1], in assay [3] and in assay [4] was “inactive” each time.
Take `Cc1ccc2oc(=O)c(/C=C(\O)c3ccccc3)nc2c1`: the Potency result in assay [6], in assay [1] and in [3] was “inactive” throughout. Further, the activation is 10.1% [at 17.1 µM, percent relative to cAMP agonist control] in assay [2] and 12.5% [at 30.8 µM] in [5]. Besides, in assay [4], the activity change, negative = inhibition was 0.517% [at 30.8 µM].
In the case of `CCCN1C(=O)S/C(=C/c2ccc(N3CCOCC3)o2)C1=O`, the Potency entry in [1], in assay [4] and in assay [5] was “inactive” each time. Further, the Potency is 112 µM (active) in assay [2] and 67.5 µM (active) in assay [3].
`COc1cc(C2CC(=O)Oc3cc(C)cc(C)c32)cc(OC)c1OC` (stereo not given): the Potency result in assay [1], in assay [2], in [4] and in [5] was “inactive” in each case. In addition, the Potency in assay [3] was 1.51 µM (active).
Regarding `COc1ccc(C(C#N)=Cc2ccccc2OC)cc1`, the Potency entry in assay [1] is “inactive”. The activation in assay [2] is -1.43% [at 17.1 µM, percent relative to cAMP agonist control]. Also, the activity change, negative = inhibition in [4] is -8.61% [at 30.8 µM].
As for `N#Cc1c(-c2cccs2)nc(SCC(=O)c2ccc(Br)cc2)[nH]c1=O`, the result in assay [7], in assay [8] and in assay [10] was inactive. Moreover, the results for the Potency in [9] and in [1] were 15.8 µM (active) and 22.4 µM (active), respectively. The activation in assay [2] was 8.4% [at 17.1 µM, percent relative to cAMP agonist control]; in [5], 12.5% [at 30.8 µM]. For the same compound, in assay [3], the Potency entry is “inactive”.
Regarding `CC(=O)Nc1ccc(Nc2c3c4c(cccc4n(C)c2=O)C(=O)c2ccccc2-3)cc1`, the Potency result in [1] and in [4] was “inactive” each time. In addition, in [2], the Potency is 100 µM (active).
As for `Cc1ccc(OCc2nc3ccccc3n2CC(C)C)cc1`, the Potency entry in assay [1], in assay [2], in [3] and in [5] was “inactive” each time.
Regarding `O=C(C(=Cc1ccc(O)cc1)c1ccccc1)c1ccccc1`, the Potency result in [1], in assay [2] and in assay [4] was “inactive” throughout.
As for `CCN1CCc2c(sc(NC(=O)CSc3ccccc3)c2-c2nc3ccccc3s2)C1`, the Potency result in assay [6], in [1], in [2] and in assay [4] was “inactive” each time. Moreover, the Potency in assay [3] was 3.79 µM (active).
Take `CC(C)CC(=NNC(=O)c1ccncc1)c1cc(Cl)ccc1O`: the Potency result in assay [1] and in assay [4] was “inactive” each time. The Potency in [2] is 100 µM (active).
`Cc1cc(/C=C2\SC(=S)N(C)C2=O)c(C)n1-c1ccccc1O`: the Potency entry in assay [1] and in assay [3] was “inactive” each time. In addition, the Potency in assay [2] is 100 µM (active); in [5] it was 89.1 µM (active).
Turning to `CCOc1cccc2sc(N3CCN(C(=O)C(C)(C)C)CC3)nc12`, the Potency result in [1], in [2] and in assay [5] was “inactive” each time. The outcome in assay [3] was “inactive [at 12.7 µM]”.
As for `CSc1ncccc1C(=O)OCc1c(F)cccc1Cl`, the Potency entry in assay [1], in assay [2] and in assay [4] was “inactive” in each case.
Take `COc1cccc2c1C(=O)c1c(O)c3c(c(O)c1C2=O)CC(O)(C(C)=O)CC3OC1CC(N(C)C)C(O)C(C)O1` (stereo not given): the Potency in assay [6] is 9.19 µM (active). Further, the Potency entry in assay [1] and in assay [3] was “inactive” each time. Besides, the activation in [2] is 10.6% [at 17.1 µM, percent relative to cAMP agonist control]. Also, in [4], the activity change, negative = inhibition was 80.1% [at 30.8 µM].
On to `Oc1ccc2nnc3c(Br)cnn3c2c1`, for which the values for the Potency in assay [6] and in assay [2] were 16.3 µM (active) and 112 µM (active), respectively. Further, the Potency entry in [1], in assay [3] and in assay [4] was “inactive” in each case.
On to `Cc1ccccc1C(=O)Nc1ccc(C(=O)OCc2cc(=O)n3c4c(sc3n2)CCCC4)cc1`, for which the Potency entry in assay [1], in assay [2], in assay [3] and in assay [5] was “inactive” in each case.
As to `COCCn1c2nc(=O)n(-c3ccccc3)c(=O)c-2nc2ccccc21`, in assay [1], the Potency result is “inactive”. In addition, the figures for the Potency in assay [2], in assay [3] and in assay [5] were 100 µM (active), 75.7 µM (active) and 39.8 µM (active), respectively.
Taken in the same sequence, the figures for `COc1ccc2noc3c2c1C(=O)c1ccccc1-3` were “inactive”, 112 µM (active), “inactive” and 20 µM (active).
`COc1cccc2c1C(=O)c1c(O)c3c(c(O)c1C2=O)CC(O)(C(=O)CO)CC3OC1CC(N(C)C)C(O)C(C)O1` (stereo not given): the Potency in assay [6] was 4.61 µM (active). Also, the Potency result in assay [1] and in assay [3] was “inactive” each time. In assay [2], the activation was 8.33% [at 17.1 µM, percent relative to cAMP agonist control]. In addition, the activity change, negative = inhibition in assay [4] was 33.3% [at 30.8 µM].
In the case of `Cc1cccc(N2C(=O)c3cccc4c(N)ccc(c34)C2=O)c1`, the Potency in [6] is 2.31 µM (active); in assay [2], 112 µM (active); in [3] it was 84.9 µM (active); in assay [5], 70.8 µM (active). Further, in assay [1], the Potency entry is “inactive”.
On to `Cc1ccc(/C=C/C(=O)c2ccc(N3CCOCC3)cc2)s1`, for which the Potency result in assay [1] and in assay [4] was “inactive” throughout. In addition, the Potency in [2] is 100 µM (active).
Take `CCCn1c(O)c(N=Nc2ccc3ccccc3n2)c2ccccc21`: the Potency result in assay [6], in [1] and in assay [4] was “inactive” each time. Further, the figures for the Potency in assay [2] and in assay [3] were 100 µM (active) and 21.3 µM (active), respectively.
On to `COc1cc2c(cc1OC)C1(C)N(CC2)C(C(C)=O)=NN1c1ccc(Cl)cc1` (stereo not given), for which the Potency entry in assay [1] is “inactive”. For the same compound, in assay [2], the activation was 18% [at 17.1 µM, percent relative to cAMP agonist control]. In addition, the activity change, negative = inhibition in assay [4] was 5.93% [at 30.8 µM]. Also, the Potency in assay [5] is 3.55 µM (active).
As to `COC(=O)CCc1nc2cc(Cl)ccc2n(Cc2ccccc2)c1=O`, the Potency result in [1], in assay [2] and in [4] was “inactive” throughout.
On to `COCc1c(C(=O)N2CCc3ccccc32)oc2ccccc12`, for which the Potency entry in assay [1] and in assay [4] was “inactive” each time. Besides, the Potency in [2] is 112 µM (active).
Consider `COc1ccc(/C=C2\C(=O)NC(=O)c3ccccc32)cc1OC`, for which the Potency entry in [1], in [2] and in assay [4] was “inactive” throughout.
`Cc1nc(Cl)c2c(n1)NC1=C(O2)C(=O)CCC1`: the Potency in assay [6] is 18.3 µM (active). Besides, the Potency result in assay [1] and in assay [3] was “inactive” in each case. The activation in assay [2] is 10.5% [at 17.1 µM, percent relative to cAMP agonist control]. The activity change, negative = inhibition in assay [4] is 20% [at 30.8 µM].
With `CNc1ccc2c3c(cccc13)C(=O)N(C)C2=O`, the Potency in assay [6] was 2.06 µM (active); in assay [2], 112 µM (active); in assay [3], 84.9 µM (active). For the same compound, in assay [1], the Potency result is “inactive”.
Regarding `CCOC(=O)C1=C(C)NC(SC)=C(C#N)C1CC(C)C` (stereo not given), the Potency result in assay [1], in assay [2], in assay [3] and in assay [5] was “inactive” throughout.
Take `O=c1c(/C=C(\O)c2ccc(F)cc2)nc2ccccc2n1-c1ccccc1`: the Potency entry in assay [6], in [1], in assay [3] and in assay [4] was “inactive” in each case. Also, the Potency in assay [2] was 100 µM (active).
With `Cc1ccc(NC(=O)CSc2nnc(-c3cc4occc4n3C)n2-c2ccccc2C)c(Cl)c1`, the Potency result in [1], in [2] and in assay [4] was “inactive” each time.
Turning to `COc1ccc(O)c(C(=O)c2cc(SCC(=O)O)c3nc4sc5c(c4c(=O)n3c2)CCCC5)c1`, the Potency in [1] is 23.9 µM (active). Further, the Potency result in [2], in assay [3] and in [5] was “inactive” each time.
